Results reported in PubChem BioAssay (Tox21).
Results filed as inconclusive are left out. A number with no mark means an inactive call. Active and inactive are the calls of the source. Unless noted, calls come from the whole dose curve; as a rule, active = well fitted activation curve with a large enough effect in the repeat runs; inconclusive = weak or mixed curves, or effect the other way; inactive = no such curve, though single readings can be large or run the other way.

Assay: qHTS assay to identify small molecule antagonists of the estrogen related receptor signaling pathway with the pleiotropic PPARgamma coactivator (PGC) from Tox21 10K library (AID 1224841; call rule not given here; note: actives are mostly falling curves and most rising ones were filed inactive; nearly all actives have a fitted effect of over 50% in size)
Conditions: PGC/ERR reporter cell line, ONE-Glo luciferase, 18 h; series mostly up to 92.4 µM; activity, negative = inhibition: at the top concentration
How it was run: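 Compound exposure ran 18 hours at 37 C in PGC/ERR cells (2,000/well) that had first rested 6 hours in a 37 C/5% CO2 incubator. Luciferase activity was then detected with One-Glo after a 30-minute room-temperature step.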
% is set by controls: 0 for no effect and ±100 for the full control effect.

| Structure (SMILES) | activity, negative = inhibition |
| --- | --- |
| C=C/C(C)=C/C/C=C(\C)CCC=C(C)C | -24% |
| CC(CN(C)C)C(C)(O)Cc1ccc(Cl)cc1 (centres undefined) | 2.58% [at 42.5 µM] |
| Cc1cccc(O)c1N | 116% |
| CS(=O)(=O)c1ccc(-c2cn3ccccc3n2)cc1 | 90.7% [at 42.5 µM] |
| CCCCCCCCCI | 227% |
| N#CCc1ccc(Cl)cc1Cl | 1.8% |
| COc1ccc(OC(=O)N(CC(=O)O)Cc2ccc(OCCc3nc(-c4ccccc4)oc3C)cc2)cc1 | 19% [at 42.5 µM] |
| CCCCCC[C@@H](O)C/C=C\CCCCCCCC(=O)OCC(O)CO (some centres undefined) | 2.28% |
| O=C(OCC(O)CO)c1ccccc1Nc1ccnc2cc(Cl)ccc12 (centres undefined) | 4.07% [at 42.5 µM] |
| C=C(C)C(=O)OCCOCCOC(=O)C(=C)C | 5.06% |

Assay: qHTS assay to identify small molecule agonists of the estrogen related receptor signaling pathway with the pleiotropic PPARgamma coactivator (PGC) from Tox21 10K library (AID 1224842); note: nearly all actives have a fitted effect of over 15% in size; note: potency is the fitted concentration of half-maximal effect
Conditions: PGC/ERR reporter cell line, luciferase ONE-Glo, 18 h; series mostly up to 92.4 µM; activation: at the top concentration
How it was run: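 Luminescence from One-Glo (30 min, room temperature) measured after PGC/ERR cells had 18 h at 37 C with pinned compound (23 nL in DMSO). Cells had been seeded at 2,000 per well and pre-incubated 6 h.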

| Structure (SMILES) | activation | Potency |
| --- | --- | --- |
| C=C/C(C)=C/C/C=C(\C)CCC=C(C)C | -7.46% |  |
| c1ccc(C[n+]2cccc3ccccc32)cc1 | -20.4% |  |
| c1csc(SSc2cccs2)c1 | -12.5% |  |
| O=C=Nc1ccc(Cl)c(Cl)c1 | -1.8% |  |
| CC(CN(C)C)C(C)(O)Cc1ccc(Cl)cc1 (centres undefined) | 0.714% [at 42.5 µM] |  |
| Brc1cc2ccccc2c2ccccc12 | -20.8% |  |
| Cc1cccc(O)c1N | 6.96% |  |
| CCCCCCCCCI |  | 8.79 µM (active) |
| N#CCc1ccc(Cl)cc1Cl | 0.887% |  |
| COc1ccc(OC(=O)N(CC(=O)O)Cc2ccc(OCCc3nc(-c4ccccc4)oc3C)cc2)cc1 | 5.37% [at 42.5 µM] |  |
| CCCCCC[C@@H](O)C/C=C\CCCCCCCC(=O)OCC(O)CO (some centres undefined) | 0.703% |  |
| NC(=O)c1ccncc1 | 1.56% |  |
| COC(=O)c1nc(Cl)c(Cl)nc1N | -37.7% [at 42.5 µM] |  |
| O=C(OCC(O)CO)c1ccccc1Nc1ccnc2cc(Cl)ccc12 (centres undefined) | 1.07% [at 42.5 µM] |  |
| CC(C)C=O | -0.754% |  |
| O=C1C(=O)c2ccccc2C(O)=C1C1CCC(c2ccc(Cl)cc2)CC1 (centres undefined) | -4.12% [at 42.5 µM] |  |
| C=C(C)C(=O)OCCOCCOC(=O)C(=C)C | 1.59% |  |
| CCCCC(CC)CN (centres undefined) | 1.69% |  |
| CC1=C(Br)C(=O)C(Br)=C/C1=C(/c1ccccc1S(=O)(=O)O)c1cc(Br)c(O)c(Br)c1C | -26.5% [at 42.5 µM] |  |
